Results reported in PubChem BioAssay (NCATS).
Records with an inconclusive call do not appear. The source holds several records for some structures; these can differ, active in one and inactive in another. Activity calls are given as the source filed them. Calls come from the whole dose curve; as a rule, active = well fitted curve in the direction sought with a large enough effect; inconclusive = small, poorly fitted or top-dose-only effect, or another doubt; inactive = no such curve, though single readings can be large; an effect the other way counts as inactive or inconclusive.

What was measured:
[1] = Quantitative highthroughput screen to assess conditional lethalithy of NOMO1 cells grown in RPMI1640 with untreated serum (RPMI+s) (AID 1963876); conditions: NOMO1 AML cells in RPMI+serum, CellTiter-Glo viability, 48 h; series mostly up to 45.8 µM; note: nearly all actives have a fitted effect of over 35% in size;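 for viability: 100% = DMSO wells and 0% = empty wells without cells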
Summary of the method: (§1)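 Each medium arm—HPLM with 10% dialyzed FBS, or RPMI1640 with 5 mM glucose and 10% untreated or dialyzed FBS—was screened against an 11-point, 3-fold compound titration for 48 h at 37 °C, with CellTiter-Glo luminescence as endpoint.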

[2] = Quantitative highthroughput screen to assess conditional lethalithy of NOMO1 cells grown in RPMI1640 with dialyzed fetal bovine serum (RPMI+ds) (AID 1963877); conditions: NOMO1 in RPMI+dialyzed FBS viability, ATP luminescence, 48 h; series mostly up to 45.8 µM; note: nearly all actives have a fitted effect of over 30% in size;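 for viability: 100% = DMSO control wells and 0% = empty wells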
Summary of the method: as §1

[3] = Quantitative highthroughput screen to assess conditional lethalithy of NOMO1 cells grown in Human Plasma-Like Medium with dialyzed fetal bovine serum (HPLM+ds) (AID 1963878); conditions: NOMO1 AML cells in HPLM+ds, CellTiter-Glo viability, 48 h; series mostly up to 45.8 µM; note: nearly all actives have a fitted effect of over 35% in size;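 for viability: 100% = DMSO wells and 0% = empty wells on each plate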
Summary of the method: as §1

[4] = Quantitative highthroughput screen to assess conditional lethalithy of P12 Ichikawa cells grown in Human Plasma-Like Medium with dialyzed fetal bovine serum (HPLM+ds) (AID 1963879); conditions: ATP luminescence, 48 h; Potency: viability; series mostly up to 45.8 µM; note: nearly all actives have a fitted effect of over 35% in size
Summary of the method: as §1

[5] = Quantitative highthroughput screen to assess conditional lethalithy of P12 Ichikawa cells grown in RPMI1640 with untreated serum (RPMI+s) (AID 1963881); conditions: ATP luminescence, 48 h; Potency: viability; series mostly up to 45.8 µM; note: nearly all actives have a fitted effect of over 35% in size;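 for viability: 100% = DMSO wells and 0% = empty wells without cells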
Summary of the method: as §1

[6] = Quantitative highthroughput screen to assess conditional lethalithy of SEM cells grown in Human Plasma-Like Medium with dialyzed fetal bovine serum (HPLM+ds) (AID 1963882); conditions: SEM B-ALL cells in HPLM+ds, CellTiter-Glo viability, 48 h; series mostly up to 45.8 µM; note: nearly all actives have a fitted effect of over 35% in size
Summary of the method: as §1

[7] = Quantitative highthroughput screen to assess conditional lethalithy of SEM cells grown in RPMI1640 with unreated serum (RPMI+s) (AID 1963883); conditions: SEM B-ALL cells, CellTiter-Glo viability, 48 h; series mostly up to 45.8 µM; note: nearly all actives have a fitted effect of over 35% in size;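 for viability: 100% = DMSO wells and 0% = empty wells without cells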
Summary of the method: as §1

[8] = Quantitative highthroughput screen to assess conditional lethalithy of SEM cells grown in RPMI1640 with dialyzed fetal bovine serum (RPMI+ds) (AID 1963884); conditions: SEM B-ALL cells, RPMI+dialyzed FBS, CellTiter-Glo viability, 48 h; series mostly up to 45.8 µM; note: nearly all actives have a fitted effect of over 35% in size;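 for viability: 100% = DMSO control wells and 0% = empty wells without cells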
Summary of the method: as §1

[9] = Cellular viability qHTS for adrenocortical cancer (ACC) cell line SW-13 (AID 1963989); conditions: SW-13 ACC cells viability, CellTiter-Glo, 48 h; activity (max response): stronger effect = lower value; note: nearly all actives have a fitted effect of over 65% in size;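 for activity (max response): cells grown in serum-free medium with ITS supplement; % is set by controls: 0 for no effect and ±100 for the full control effect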
Summary of the method: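 Viability was read as CellTiter-Glo luminescence after 48 h compound treatment (up to 46 uM final) of SW-13 cells grown serum-free; titration curves were fit with a four-parameter logistic model to give IC50 and efficacy.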

[10] = Cellular viability qHTS for adrenocortical cancer (ACC) cell line NCI-H295R (AID 1963990); conditions: CellTiter-Glo ATP luminescence, 48 h; series mostly up to 46.1 µM; note: nearly all actives have a fitted effect of over 60% in size
Summary of the method: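 CellTiter-Glo ATP luminescence, read 48 h after compound addition, measured viability of NCI-H295R adrenocortical cells grown serum-free with ITS. Final concentrations spanned up to 46 uM. Data normalized to DMSO and doxorubicin, fitted for IC50 and maximal response.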

[11] = Quantitative highthroughput screen to assess conditional lethalithy of P12 Ichikawa cells grown in RPMI1640 with dialyzed fetal bovine serum (RPMI+ds) (AID 1963880); conditions: ATP luminescence, 48 h; Potency: P12-Ichikawa viability; series mostly up to 45.8 µM; note: nearly all actives have a fitted effect of over 35% in size;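 for viability: 100% = DMSO wells and 0% = empty wells on each plate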
Summary of the method: as §1
Potency is the fitted concentration of half-maximal effect.

C=C1C(=O)O[C@H]2[C@@H]1CCC(C)=CCC[C@@]1(C)O[C@@H]21
active: Potency [1] 4.69 µM | Potency [2] 5.9 µM | Potency [3] 2.35 µM | Potency [4] 2.35 µM | Potency [5] 2.64 µM | Potency [6] 1.32 µM | Potency [7] 0.833 µM | Potency [8] 1.48 µM

C=C1CCC2[C@](C)(CO)C(O)CC[C@]2(C)C1CC=C1C(=O)OCC1O (stereo partly specified)
inactive: Potency [1] | Potency [2] | Potency [3] | Potency [4] | Potency [5] | Potency [6] | Potency [8]
active: Potency [7] 0.034 µM

O=C(O)[C@H]1O[C@H](Oc2cc3oc(-c4ccccc4)cc(=O)c3c(O)c2O)[C@H](O)[C@@H](O)[C@H]1O
inactive: Potency [1] | Potency [2] | Potency [3]
active: Potency [5] 18.7 µM | Potency [6] 18.7 µM | Potency [7] 18.7 µM

CCCCCCCN(CC)CCCC(O)c1ccc(NS(C)(=O)=O)cc1 (stereo unspecified)
inactive: Potency [1] | Potency [2] | Potency [3] | activity (max response) [9] -11.3% | Potency [10]
active: Potency [4] 13.2 µM

CO[C@H]1C(=O)[C@]2(C)[C@@H](OC)C[C@H]3OC[C@@]3(OC(C)=O)[C@H]2[C@H](OC(=O)c2ccccc2)[C@]2(O)C[C@H](OC(=O)[C@H](O)[C@@H](NC(=O)OC(C)(C)C)c3ccccc3)C(C)=C1C2(C)C
active: Potency [1] 0.0132 µM | Potency [2] 0.0132 µM | Potency [3] 0.0021 µM | Potency [5] 0.0148 µM | Potency [7] 0.0042 µM

CC(=O)[C@]1(O)Cc2c(O)c3c(c(O)c2[C@@H](O[C@H]2C[C@H](N)[C@@H](O)[C@H](C)O2)C1)C(=O)c1ccccc1C3=O
active: Potency [1] 2.96 µM | Potency [2] 3.72 µM | Potency [3] 2.96 µM | Potency [11] 1.48 µM | Potency [5] 1.48 µM | Potency [6] 1.05 µM | Potency [7] 0.833 µM

C[C@H]1[C@H](O)O[C@@H]2O[C@@]3(C)CC[C@@H]4[C@H](C)CC[C@@H]1[C@@]24OO3
active: Potency [1] 1.87 µM | Potency [2] 2.09 µM | Potency [3] 2.09 µM | Potency [5] 2.96 µM | Potency [6] 4.18 µM | Potency [7] 4.69 µM | Potency [8] 3.32 µM

COc1cc2c(cc1OC)C1CC(=O)C(CC(C)C)CN1CC2 (stereo unspecified)
inactive: Potency [1] | Potency [2] | Potency [3] | Potency [11] | Potency [5] | Potency [6] | Potency [7] | Potency [8] | activity (max response) [9] -1.87%

NC(N)=Nc1nc(CSCCC(N)=NS(N)(=O)=O)cs1
inactive: Potency [1] | Potency [2] | Potency [3] | Potency [11] | Potency [5] | Potency [6] | Potency [7] | Potency [8]

O=C1c2c(O)cc(O)cc2O[C@H](c2cc(O)c(O)c(O)c2)[C@H]1O
inactive: Potency [1] | Potency [2] | Potency [3] | Potency [5]
active: Potency [6] 3.72 µM | Potency [8] 5.26 µM

O=C(O)[C@@H](c1ccc(OCc2ccc3ccccc3n2)cc1)C1CCCC1
inactive: Potency [1] | Potency [2] | Potency [3] | Potency [11] | Potency [5] | Potency [6] | Potency [7] | activity (max response) [9] -1.81% | Potency [10]

O=C1NCCc2[nH]c(-c3ccncc3)cc21
active: Potency [1] 18.7 µM | Potency [2] 20.9 µM | Potency [3] 18.7 µM | Potency [11] 14.8 µM | Potency [5] 14.8 µM | Potency [6] 13.2 µM | Potency [7] 13.2 µM | Potency [8] 14.8 µM | Potency [9] 7.94 µM | Potency [10] 7.08 µM

CC(=O)SC[C@@H](C)C(=O)N1CCC[C@H]1C(=O)N[C@@H](Cc1ccccc1)C(=O)O
inactive: Potency [1] | Potency [2] | Potency [3] | Potency [11] | Potency [5] | Potency [7] | Potency [8] | activity (max response) [9] 16.6% | Potency [10]

COc1ccc(C(C)=O)c(O)c1
active: Potency [1] 2.64 µM | Potency [2] 2.96 µM | Potency [3] 0.935 µM | Potency [5] 8.33 µM
inactive: Potency [6] | Potency [7] | Potency [8]

Cc1nc(NC(=O)N2CCC[C@@H]2C(N)=O)sc1-c1ccnc(C(C)(C)C(F)(F)F)c1
active: Potency [1] 2.96 µM | Potency [2] 2.64 µM | Potency [3] 2.64 µM | Potency [5] 3.32 µM | Potency [6] 1.48 µM | Potency [8] 2.96 µM

CC(=O)OCC(=O)[C@@]12N=C(C)O[C@H]1C[C@H]1[C@@H]3CCC4=CC(=O)C=C[C@]4(C)[C@@H]3[C@@H](O)C[C@@]12C
active: Potency [4] 4.18 µM | Potency [7] 23.5 µM | Potency [8] 20.9 µM
inactive: Potency [1] | Potency [2] | Potency [3]

OC[C@H]1O[C@@H](Oc2ccc(O)cc2)[C@H](O)[C@@H](O)[C@H]1O
inactive: Potency [1] | Potency [2] | Potency [3] | Potency [11] | Potency [5] | Potency [7] | Potency [8]

Cc1ccc(-c2cc(C(F)(F)F)nn2-c2ccc(S(N)(=O)=O)cc2)cc1
inactive: Potency [1] | Potency [2] | Potency [3] | Potency [11] | Potency [5] | Potency [6] | Potency [7] | Potency [8] | Potency [10]

Cc1ccc(C2=Nc3ccc(Cl)cc3OC2)cc1
active: Potency [5] 20.9 µM
inactive: Potency [1] | Potency [2] | Potency [3] | activity (max response) [9] -18.7% | Potency [10]

CN(N=O)C(=O)N[C@H]1C(O)OC(CO)[C@@H](O)[C@H]1O (stereo partly specified)
inactive: Potency [1] | Potency [2] | Potency [3] | Potency [11] | Potency [5]

CCN(CC)CCOc1ccc(Cc2ccccc2)cc1
18.4 µM (active) and inactive: Potency [10]
active: Potency [1] 10.5 µM | Potency [3] 7.43 µM | Potency [8] 8.33 µM
inactive: Potency [2] | Potency [5] | activity (max response) [9] -24%
